# High-throughput results (PubChem)
# A selection: hits, their analogues and other compounds. The true share with any hit is near 7.2%.
# ALR H2O2 inh = human ALR oxidase inhibition via reduced H2O2. AID 485317. 290,000 tested, 3.8% active. P55789. inhibition, % (concentration not given with the values). purified ALR, DTT oxidation, H2O2 HRP-luminol luminescence;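 active = mean replicate inhibition above about 79%, with every replicate also reaching it, limit read from the data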
# Target sequence (P55789 whole entry, looked up): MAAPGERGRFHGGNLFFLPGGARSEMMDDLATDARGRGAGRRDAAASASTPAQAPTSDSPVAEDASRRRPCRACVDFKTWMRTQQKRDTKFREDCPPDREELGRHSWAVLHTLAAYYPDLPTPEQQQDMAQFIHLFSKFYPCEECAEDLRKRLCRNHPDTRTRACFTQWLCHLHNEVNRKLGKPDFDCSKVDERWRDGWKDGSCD
# Bfl-1 A1 inh = inhibitors of the anti-apoptotic protein A1, read as caspase activation | MEF A1-2A-BIM cells, Caspase-Glo 3/7 luminescence, 3 h; percent of clofoctol response, vehicle zero | caspase activation, % (concentration not given with the values) | 330,000 tested, 0.066% active | AID 2462;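 active = over half of replicate activation scores above 10%, or exactly half above 10 with the replicate mean above 10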
# Efflux pump mplx = antifungal efflux pump inhibition, Nile Red retention. inhibition, % at 10 µM. 330,000 tested, 0.44% active. S. cerevisiae Candida pump triplex;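 active = plate passing quality check with inhibition over a set limit, or well fluorescence over plate mean plus 4 SD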;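 note: Nile Red retained in pooled yeast measured as flow cytometry median fluorescence; higher means more Nile Red kept so more efflux inhibition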
# AHR act = activates the human aryl hydrocarbon receptor; AHR-responsive luciferase reporter cells, luminescence; activation, % at 5 µM; 320,000 tested, 2.5% active; in the data active = activation above about 47%
# VLA-4 inh = inhibition in a human VLA-4 binding assay; P13612; VLA-4 expressing cells, ligand binding flow cytometry; inhibition, % (about 7 µM as worked out from the volumes in the protocol); 330,000 tested, 0.2% active; AID 2557; in the data active = inhibition above about 50%
# SUMO Mot1 rescue = inhibitors of SUMOylation pathway: yeast Mot1-301 growth rescue | AID 2716 | 320,000 tested, 1% active | growth rescue, % at 18.8 µM | S. cerevisiae Mot1-301 growth rescue, ATP luminescence, 38.5C; percent above DMSO median, 100 means doubled;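 active = every valid replicate shows activation above 250% relative to neutral control wells; inactive = the rest, any valid replicate at or below 250%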
# Cmpd fluor yeast = compound fluorescence in yeast efflux pump counter-screen | shares compounds with Efflux pump mplx | S. cerevisiae AD/pABC3, flow cytometry | fluorescence ratio to DMSO, % at 10 µM | 1,700 tested, 4% active;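 active = fluorescence ratio to DMSO above its plate's cutoff, the plate mean ratio plus 5 SD, cut at about 210% in these data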;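 note: unstained yeast with no Nile Red so the signal is compound autofluorescence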
# Mdr1 pump inh = blocks the Candida albicans Mdr1 efflux pump in yeast; S. cerevisiae AD/CaMDR1, Nile Red efflux, flow cytometry; shares compounds with Efflux pump mplx; 1,700 tested, 1% active; AID 588518; inhibition, % at 10 µM; in the data active = inhibition above about 26%;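 note: higher means more Nile Red retained so more efflux inhibition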
# Cdr2 pump inh = blocks the Candida albicans Cdr2 efflux pump in yeast; shares compounds with Efflux pump mplx; S. cerevisiae AD/CaCDR2, Nile Red retention, flow cytometry; Nile Red retention ratio vs DMSO, % at 10 µM; 1,700 tested, 4% active; in the data active = Nile Red retention ratio vs DMSO above about 190%;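 note: higher ratio means more blocking of Cdr2 efflux of the dye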
# CaCdr1 efflux inh = Candida Cdr1 efflux pump inhibition; shares compounds with Efflux pump mplx; S. cerevisiae AD/CaCDR1, Nile Red efflux, flow cytometry; inhibition, % at 10 µM; 1,700 tested, 1% active;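 active = inhibition above the screen-wide mean plus twice its standard deviation, cut at about 32% in these data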
# Hits are given with their value; - = inactive; ? = inconclusive; . = no result given.
SMILES,ALR H2O2 inh,Bfl-1 A1 inh,Efflux pump mplx,AHR act,VLA-4 inh,SUMO Mot1 rescue,Cmpd fluor yeast,Mdr1 pump inh,Cdr2 pump inh,CaCdr1 efflux inh
CC1(C)C(=S)N(Cc2ccccc2)c2ccccc21,-,-,-,-,-,-,.,.,.,.
C#CCOc1c(Cl)cc(/C=C2/C(=O)ON=C2C)cc1OC,-,-,-,-,-,-,.,.,.,.
CCOc1[nH]n(-c2ccccc2)c(=O)c1C=NCc1ccncc1,-,-,-,-,-,-,.,.,.,.
CC(=Nc1ccccc1)Nc1ccccc1,-,-,-,-,-,-,.,.,.,.
CN1C/C(=C\c2ccc(N3CCOCC3)cc2)C(=O)/C(=C/c2ccc(N3CCOCC3)cc2)C1,78.5,-,0.8,-,-,-,-,-,-,-
c1ccc(-c2nc3ccccn3c2NC2CCCC2)nc1,?,-,-,-,-,-,.,.,.,.
Oc1c(C(c2ccccn2)N2CCC(Cc3ccccc3)CC2)cc(Cl)c2cccnc12 (centres undefined),-,-,53,-,-,-,-,-,-,-
CC1CCN(Cc2c(C(=O)N/N=C/c3ccc(OC(C)C)cc3)nnn2-c2nonc2N)CC1,-,-,0.4,-,-,-,-,-,-,-
